FLuc inh – inhibitors of firefly luciferase. Potency, µM (titrated, usually from 57.1 µM), actives largely listed as inhibitors. purified firefly luciferase, luminescence, 8 min. 72,000 compounds, 2.2% hits. AID 411; also: nearly all actives have a fitted effect of over 40% in size
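Compounds were tested as concentration series (qHTS) against purified P. pyralis luciferase with luciferin and 10 uM ATP in 50 mM imidazole pH 7.2, 50 mM KCl, 7 mM MgCl2, 0.01% Tween 20, 0.05% BSA. Luminescence was read after 8 min at ambient temperature.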
ERK AVP inh – blocks ERK signaling stimulated by vasopressin. HEK293-V1b, vasopressin-stimulated pERK AlphaScreen. Potency, µM (top dose mostly 57.5 µM), hits mostly inhibitors. 72,000 compounds, 0.99% hits; also: nearly all actives have a fitted effect of over 55% in size
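qHTS, compounds titrated on V1b-expressing HEK293 cells. Preincubation 30 min at 37C, vasopressin 25 nM for 5 min, lysis 10 min, bead incubation 5 hr at room temperature.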
Tau fil binding – tau filament binding; P10636; recombinant tau filaments, thioflavin S fluorescence, 15 h; filaments grown with octadecylsulfate alongside compound; Potency, µM (top dose mostly 57.1 µM); 71,000 compounds, 2% hits; AID 596;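 also: actives lower thioflavin S fluorescence by blocking filaments or displacing dye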
Target sequence (P10636 whole entry, looked up): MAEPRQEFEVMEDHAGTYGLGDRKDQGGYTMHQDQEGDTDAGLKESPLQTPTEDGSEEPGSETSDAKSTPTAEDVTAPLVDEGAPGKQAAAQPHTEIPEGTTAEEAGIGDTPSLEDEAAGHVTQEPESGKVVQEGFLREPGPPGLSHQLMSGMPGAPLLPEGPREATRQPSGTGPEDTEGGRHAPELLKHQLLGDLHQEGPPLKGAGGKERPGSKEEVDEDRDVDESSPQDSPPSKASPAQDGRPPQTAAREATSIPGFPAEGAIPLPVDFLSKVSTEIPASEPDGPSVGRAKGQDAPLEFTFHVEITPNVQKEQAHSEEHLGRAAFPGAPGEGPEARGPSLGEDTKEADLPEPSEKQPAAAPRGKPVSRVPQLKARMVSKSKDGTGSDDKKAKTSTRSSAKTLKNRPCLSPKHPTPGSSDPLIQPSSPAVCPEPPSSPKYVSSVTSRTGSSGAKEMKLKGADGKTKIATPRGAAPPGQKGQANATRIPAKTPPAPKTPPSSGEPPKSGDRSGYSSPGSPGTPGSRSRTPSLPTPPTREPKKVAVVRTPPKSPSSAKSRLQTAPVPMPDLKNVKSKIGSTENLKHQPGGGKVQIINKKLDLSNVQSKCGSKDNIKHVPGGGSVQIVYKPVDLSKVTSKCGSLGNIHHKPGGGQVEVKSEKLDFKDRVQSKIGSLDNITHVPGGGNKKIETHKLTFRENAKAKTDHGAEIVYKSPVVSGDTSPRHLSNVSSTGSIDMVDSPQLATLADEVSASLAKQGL
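Recombinant tau protein (human, 1 uM final) plus 30 uM ODS in HEPES pH 7.4 with NaCl, DTT and thioflavine S. Compound present from the start; fluorescence at 510 nm after 15 h, 37 C.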
15-hLO inh – 15-hLO (ALOX15) enzyme inhibition | purified 15hLO-1, xylenol orange hydroperoxide absorbance | Potency, µM (titrated, usually from 57.1 µM), hits mostly inhibitors | 74,000 compounds, 1.4% hits | AID 887; also: nearly all actives have a fitted effect of over 55% in size
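Readout: Fe(III)-xylenol orange absorbance, 573-to-405 nm ratio as reaction progress. Enzyme 40 nM purified human 15hLO-1, substrate 50 uM arachidonic acid, 6 min RT after 15 min compound preincubation; Hepes pH 7.5 buffer with Triton X-100.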
PK Bst – pyruvate kinase (B. stearothermophilus) modulation. 51,000 compounds, 1.2% hits. Potency, µM. purified pyruvate kinase, luminescence ATP production; ribose 5-phosphate activator present at AC10; in the data active = potency below about 11 µM; inconclusive = mostly about 12 µM to 25 µM;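 the screen sought inhibitors and activators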
Hsp90 Hop PPI – changes Hsp90-Hop TPR2A binding signal, up or down | AlphaScreen TPR2A-His6 binding biotin-Hsp90 C-terminal peptide | Potency, µM (top dose mostly 57 µM) | 71,000 compounds, 0.44% hits; active = well fitted curve in either direction with a large enough effect; inconclusive = small, poorly fitted or top-dose-only effect, or another doubt
A number is an active result; – = inactive; ? = inconclusive; · = no result shown; [ ] = dose if it differs, or a comment. A selection: hits, their analogues and other compounds. The true share with any hit is near 6.1%. Unless noted, calls follow the shape of the dose curve; as a rule, active = well fitted curve in the direction sought with a large enough effect; inconclusive = small, poorly fitted or top-dose-only effect, or another doubt; inactive = no such curve, though single readings can be large; an effect the other way counts as inactive or inconclusive.

SMILES | FLuc inh | ERK AVP inh | Tau fil binding | 15-hLO inh | PK Bst | Hsp90 Hop PPI
CCN(CCCNC(=O)CN(C)S(=O)(=O)c1cccc2nsnc12)c1cccc(C)c1 | – | – | 16µM | – | – | –
NC(=O)c1sc2nc3c(c(-c4ccco4)c2c1N)CCC3 | – | – | 16µM | – | ? | –
COc1ccc2nc(N3CCC(O)CC3)c(C#N)cc2c1 | – | – | – | – | · | –
c1ccc(CNc2ccc3ccccc3n2)nc1 | 25µM | – | – | – | · | ?
Clc1ccc(Sc2oc(/C=N/n3cnnc3)cc2Br)cc1 | – | – | 5µM | –[11.4 µM] | · | –[11 µM]
CN(C)S(=O)(=O)c1ccc(NC(=O)c2ccccn2)cc1 | ? | ? | – | – | · | –
O=C(COc1ccc2ccc(=O)oc2c1)Nc1ccc2c(c1)OCCO2 | 12.6µM | – | – | – | · | –
NNC(=O)CCSc1ccccc1 | –[11.4 µM] | –[11.5 µM] | –[11.4 µM] | –[11.4 µM] | · | –[11 µM]
Clc1ccc2[nH]c3c(NCCN4CCOCC4)ncnc3c2c1 | – | · | · | · | – | ·
CCCC1C(C(=O)OCC)=C(C)NC(C)=C1C(=O)OCC | · | · | · | – | · | ·
O=C(NCCc1ccc(Cl)cc1)C1CCN(C(=O)c2sccc2-n2cccc2)CC1 | – | 15.8µM | – | – | – | –
O=c1c2ccccc2nc(-c2ccco2)n1Cc1ccccc1 | – | – | – | – | – | –
FC(F)C(F)(F)C1=CC(c2ccccc2)=NCCN1 | – | – | 13µM | – | · | –
C#CCCCC(=S)Nc1ccccc1 | · | – | – | · | · | ?
CCC(=O)OCN1C(=O)C=CC1=O | –[11.4 µM] | –[11.5 µM] | –[11.4 µM] | –[11.4 µM] | · | –[11 µM]
COC(=O)N1CCC2(CCN(C(=O)NC(C)C)CC2)CC1 | –[11.4 µM] | – | – | – | · | –
CN(C)C(=O)c1ccc(-c2nccc(NCc3cccs3)n2)cc1 | –[2.29 µM] | ? | – | – | · | –
O=C(c1cc(-c2ccco2)nn1-c1cccc(Cl)c1)N1CCCCC1 | – | – | ? | 7.94µM | – | –
CC(=O)Nc1ccc(C(=O)Nc2ccc3c(c2)OCO3)cc1 | – | – | 20µM | – | – | –
COc1ccc(-c2nc(C#N)c(NCc3ccccc3Cl)o2)cc1 | – | ? | – | – | – | –
COC(=O)CC1C(C)(C)C(=O)C2CC3=C4CC(=O)OC(c5ccoc5)[C@]4(C)CCC3[C@@]1(C)C2=O (stereo not given in full) | · | – | · | – | · | ·
CCCCC(CC)COCCCN (stereo not given) | · | – | – | – | · | –
N#CC1=C(N)Oc2n[nH]c(-c3cccs3)c2C1c1ccoc1 (stereo not given) | – | ? | – | 10µM | · | –
CC(C)=C[C@H]1[C@@H](C(=O)Oc2ccccc2C(C)C)C1(C)C | –[11.4 µM] | –[11.5 µM] | –[11.4 µM] | –[11.4 µM] | · | ?
CC(C)(C)/C(O)=C(/C#N)c1nc2ccccc2[nH]1 | – | 20µM | – | – | · | –
SMILES | FLuc inh | ERK AVP inh | Tau fil binding | 15-hLO inh | PK Bst | Hsp90 Hop PPI
O=C(OCC(=O)N1CCN(C(=O)c2ccco2)CC1)c1cc(-c2ccc(F)cc2)nc2ccccc12 | ? | – | – | – | 2.11 | –
CCCC(=O)N1CCN(c2ccc(NC(=O)c3cc4ccccc4o3)cc2Cl)CC1 | – | 7.9µM | – | – | – | –
N#CC1=C2SCN(Cc3ccco3)CN2C(=O)CC1c1cccc2ccccc12 (stereo not given) | – | ? | ? | 7.94µM | – | –
O=C(Nc1ccc(OC(=O)c2ccco2)cc1)c1ccco1 | 12.6µM | – | – | – | – | –
CCCC(=O)Nc1cccc(NC(=O)c2ccc3c(c2)OCCO3)c1 | 16µM | – | – | – | · | –
Cc1ccccc1-c1ccc2ncnc(N3CCOCC3)c2c1 | –[2.29 µM] | ? | – | – | · | –
COc1cccc(CC(NC(C)=O)C(=O)NC2CCN(c3nc(C)cc(C)c3C#N)CC2)c1 (stereo not given) | – | – | – | – | – | –
Cc1nc2cnc(Oc3ccccc3)nc2n(C2CC2)c1=O | –[11.4 µM] | – | – | – | · | –
O=C1c2ccccc2NC(c2ccco2)N1O (stereo not given) | – | – | – | – | · | –
CCOCC(=O)Nc1nc2ccc(S(C)(=O)=O)cc2s1 | – | – | – | – | – | –
O=C(Nc1cccc(F)c1)N1CC2(CCN(C(=O)c3ccco3)CC2)C1 | –[11.4 µM] | – | – | – | · | –
O=C(c1cccs1)N1CCn2c1nc1ccccc12 | 16µM | – | – | – | – | –
COc1ccc(C2c3c(oc4ccc(F)cc4c3=O)C(=O)N2CCN2CCOCC2)cc1OC (stereo not given) | – | · | – | – | · | –
COc1ccc(-c2nc(C#N)c(NCc3ccccc3Cl)o2)cc1OC | – | – | – | – | – | –
O=C1c2ccccc2S(=O)(=O)N1CC(O)Cn1ccc2ccccc21 (stereo not given) | – | – | – | – | – | –
CC[C@@]12CCCN3CCc4c(n(c5ccccc45)C(=O)C1)[C@H]32 | –[11.4 µM] | –[11.5 µM] | ? | –[11.4 µM] | · | –[11 µM]
COc1ccc(Cl)cc1NC(=O)C1CSC(c2ccncc2)=N1 (stereo not given) | – | 16µM | – | ? | · | –
CC(=O)OCC1OC(c2ccc3c(c2)OCO3)C=CC1OC(C)=O (stereo not given) | · | –[11.5 µM] | · | –[11.4 µM] | · | ·
CC(C)[C@@H](OCc1ccccc1)[C@H](C)/C=N\O[C@@H](C)c1cn([C@@H]2COC[C@@H]2O)nn1 | –[11.4 µM] | –[11.5 µM] | · | –[11.4 µM] | · | ·
N#Cc1cccc(-c2nc(NCc3cccnc3)c3ccccc3n2)c1 | –[2.29 µM] | ? | – | – | · | –
Cc1ccc2cc(CN(Cc3ccc4c(c3)OCO4)Cc3nnnn3Cc3ccco3)c(=O)[nH]c2c1C | – | – | – | 25µM | – | –
CN1/C(=N\O)c2cccc3cccc1c23 | – | – | – | – | ? | –
Nc1nc(COc2ccc3ccccc3c2)cs1 | 25µM | – | – | – | – | –
c1ccc(-c2c3ccccc3nc3[nH]c4ccccc4c23)cc1 | · | – | – | · | · | –
Cc1nn(C)cc1CNC(=O)c1cnn2c(C(F)F)cc(C3CC3)nc12 | – | 7.9µM | – | – | – | ?
SMILES | FLuc inh | ERK AVP inh | Tau fil binding | 15-hLO inh | PK Bst | Hsp90 Hop PPI
C=C1C2=CC(=O)OC(c3ccoc3)[C@]2(C)CCC1[C@]1(C)C=CC(=O)C(C)(C)C1CC(=O)OC (stereo not given in full) | · | – | · | – | · | ·
O=C(c1csnn1)N1CCC2(CC1)CN(c1cccc(-c3ccccc3)c1)C2 | –[11.4 µM] | – | – | – | · | ?
O=C(Nc1cccs1)NC1CCCC1 | – | – | – | 13µM | – | –
Cc1ccc(C)c(C(=O)c2c(C)nc3sccn23)c1 | – | ? | – | 15.8µM | – | –
Oc1ccccc1NCC(O)Cn1ccc2ccccc21 (stereo not given) | – | – | 12.6µM | 6.31µM | – | ?
Cc1ccccc1N1C(=O)C(Cl)=C(N2CCCCCC2)C1=O | – | – | 13µM | 10µM | · | ?
COc1cccc(OC)c1/C(O)=C(\C#N)c1nc2ccccc2[nH]1 | – | – | – | – | – | –
c1ccc(-c2noc(-c3ccc4ccccc4c3)n2)cc1 | 1.26µM | – | – | – | 3.66 | –
Nc1ccc(C2CCCc3nonc32)c2nonc12 (stereo not given) | – | ? | 25µM | 7.9µM | · | ?
O=C1C[C@@H](O)[C@@H](O)[C@H]2[C@@H]3C(=O)N(Cc4ccccc4)C(=O)[C@@H]3CC[C@H]12 | –[11.4 µM] | –[11.5 µM] | · | –[11.4 µM] | · | ·

Compound activity from PubChem BioAssay.
